Experimental data: PubChem BioAssay (NCI)
Compounds without any hit were thinned out: in the full panel of roughly 83,000, 20% have a hit.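 Plates (96-well) were seeded with cells, treated with compound at one concentration, and incubated for 48 hours before percent growth was determined.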 Unmarked numbers belong to inactive results. Active and inactive are the calls of the source. Rule for the calls: active = growth percent below 10; inactive = the rest.

Experiments:
Assay in all cases: NCI-60 one-dose screen, 48 h (100 = growth as untreated, 0 = no growth, -100 = all killed)
DU-145 prostate = conditions: 10 µM unless noted
K-562 leukemia = conditions: 10 µM unless noted
MALME-3M melanoma = conditions: 10 µM unless noted
MDA-MB-231 breast = conditions: 10 µM unless noted
RXF 393 renal = conditions: 10 µM unless noted
SF-268 CNS = conditions: 10 µM unless noted
SF-295 CNS = conditions: 10 µM unless noted
SF-539 CNS = conditions: 10 µM unless noted
UACC-257 melanoma = conditions: 10 µM
M14 melanoma = conditions: 10 µM unless noted
HCT-15 colon = conditions: 10 µM unless noted
HT29 colon = conditions: 10 µM unless noted
SNB-75 CNS = conditions: 10 µM unless noted
SNB-19 CNS = conditions: 10 µM unless noted
U251 CNS = conditions: 10 µM unless noted
PC-3 prostate = conditions: 10 µM unless noted
SK-MEL-5 melanoma = conditions: 10 µM unless noted
UACC-62 melanoma = conditions: 10 µM unless noted
LOX IMVI melanoma = conditions: 10 µM unless noted
SK-MEL-28 melanoma = conditions: 10 µM unless noted

Row | Structure (SMILES) | growth (DU-145 prostate) | growth (K-562 leukemia) | growth (MALME-3M melanoma) | growth (MDA-MB-231 breast) | growth (RXF 393 renal) | growth (SF-268 CNS) | growth (SF-295 CNS) | growth (SF-539 CNS) | growth (UACC-257 melanoma) | growth (M14 melanoma) | growth (HCT-15 colon) | growth (HT29 colon) | growth (SNB-75 CNS) | growth (SNB-19 CNS) | growth (U251 CNS) | growth (PC-3 prostate) | growth (SK-MEL-5 melanoma) | growth (UACC-62 melanoma) | growth (LOX IMVI melanoma) | growth (SK-MEL-28 melanoma)
1 | O=S(=O)(Nc1ccc(C2CC2)cc1)c1ccc(-c2cnc(C3CC3)o2)cc1 | 88.5% | 15.7% | 66.6% | 72.5% | 74.6% | 78% | 49.4% | 62.9% | 79.8% | 53.6% | 39.9% | 38.4% | 53.8% | 73.7% | 68.7% | 63.1% | 74.7% | 48.5% | 55.7% | 73.2%
2 | CCOC(=O)c1c(NCC(=O)Nc2cccc(Cl)c2)sc2c1CCCC2 | 93.8% | 66% | 82.8% | 86.5% | 87.3% | 84.8% | 80.1% | 92.5% | 99.1% | 83.2% | 66.4% | 101% | 59.5% | 82.7% | 63.6% | 73.6% | 84.5% | 61.9% | 35.3% | 89.5%
3 | c1ccc(-c2c(-c3ccccc3)[n+](Cc3ccc4ccccc4c3)c(-c3ccccc3)n2Cc2ccc3ccccc3c2)cc1 | -92.6% (active) | -30.9% (active) | -82.5% (active) | -85.6% (active) | -91.9% (active) | -73.5% (active) | -91.3% (active) | -90% (active) | -56.6% (active) | -72% (active) | -81.7% (active) | -70.1% (active) | -78.4% (active) | -94.9% (active) | -78.8% (active) | -87.3% (active) | -99.1% (active) | -88.6% (active) | -89.8% (active) | -93.3% (active)
4 | Cc1cn(-c2cc(NC(=O)c3cncc(C#Cc4cnc5ccc(O[C@H]6CCOC6)nn45)c3)cc(C(F)(F)F)c2)cn1 | 91.8% | 12.9% | 52.7% | 47.7% | 60.4% | 94.7% | 96.8% | 59.3% | 97.1% | 57.7% | 82.8% | 69% | 92.9% | 117% | 105% | 96.5% | 70.6% | 70.6% | 62.6% | 76.3%
5 | Cc1ccc(/C=C/CC(=O)Nc2ccc(C(=O)Nc3ccc(F)cc3N)cc2)cn1 | 54.3% | 34% | 41.4% | 69.3% | 74.5% | 60.4% | 69.7% | 55.9% | 52.4% | 56.7% | 79.5% | 36.1% | 74.8% | 73.7% | 61.1% | 53% | 69.3% | 51.3% | 49.3% | 55.6%
6 | N#Cc1c(NC(=O)c2ccc(F)c(Cl)c2)sc2c1CCC(=O)C2 | 25.8% | 9.06% (active) | -78.7% (active) | -55.7% (active) | -60.5% (active) | 16.3% | -12.2% (active) | -56.2% (active) | 2.11% (active) | -17.8% (active) | -38.6% (active) | 8.89% (active) | -0.913% (active) | 15.1% | 11.6% | -19.8% (active) | -75.6% (active) | -69.7% (active) | -16.1% (active) | -66.9% (active)
7 | CCC(=O)Nc1ccc(-c2nc(-c3cccc(O)c3)c(-c3ccnc(Br)c3)[nH]2)cc1 | 56% | 32.8% | 59.8% | 71.8% | -4.84% (active) | 82.1% | 45.8% | 57.1% | 64.1% | 66.7% | 78.6% | 51.7% | 8.26% (active) | 58% | 47.8% | 60.5% | 77% | 34.6% | 59.3% | 59.1%
8 | CCOC(=O)c1nn(-c2ccc(C)cc2)c(=O)c2c(N)c(C#N)c(-c3ccc(OC)cc3)cc12 | 109% | 118% | 93.8% | 84.8% | 104% | 95.5% | 103% | 102% | 107% | 102% | 99.2% | 99.4% | 67.3% | 91.3% | 103% | 94.8% | 99.9% | 94.9% | 95.5% | 100%
9 | CN(C)C(=O)C1=NC(CO)C(=O)N(c2ccc(Cl)cc2)N1 (stereo not drawn) | 107% | 109% | 101% | 97.9% | 120% | 97.8% | 103% | 95.8% | 107% | 92.8% | 102% | 102% | 105% | 102% | 101% | 90.8% | 102% | 96.6% | 95.3% | 107%
10 | C#C[C@]1(O)CC[C@H]2[C@@H]3CC=C4c5sc(Nc6ccc(OC)nc6)nc5CC[C@]4(C)[C@H]3CC[C@@]21C | 24.8% | 6.1% (active) | 55.2% | 64.8% | -15.7% (active) | 45.9% | -29.7% (active) | 13.9% | 89% | 59% | -66.4% (active) | -4.57% (active) | -8.98% (active) | 50.5% | 17.8% | 29.9% | 52.1% | 70.5% |  | 68.8%
11 | COc1ccc(NC(=O)[C@H](C)N)cc1C(=O)Nc1cccc(-c2cc(=O)c3c(OC)c(OC)c(OC)cc3o2)c1 | 60.8% | 52.6% | 86.5% | 62.3% | 71.9% | 66.6% | 64.6% | 71.9% | 109% | 104% | 49.6% | 69.8% | 84.5% | 65.8% | 56.3% | 71.6% | 57.9% | 63.5% | 49.8% | 88.2%
12 | O=C1c2c(c3c4cc(Br)ccc4[nH]c3c3ccc4ccccc4c23)C(=O)N1CCN1CCCCC1 | 22.9% | -50.3% (active) | 68.1% | 77.7% | 59.5% | 38.4% | 23.7% | 38.7% | 93% | 20% | -60% (active) | 10.3% | 49.6% | 37.7% | -10.9% (active) | 65% | 68.3% | 59.5% |  | 93.5%
13 | COc1ccc2c(c1)c(-c1nnc(N)nc1-c1cn(C)c3ccccc13)cn2C | 104% | 83.5% | 85.6% | 91.1% | 93.2% | 101% | 99.5% | 91.8% | 93.8% | 85.7% | 87% | 96% | 42.9% | 93.2% | 102% | 88.8% | 97.8% | 79% | 90.8% | 97.3%
14 | CC(C)=CCc1c(O)c(CC=C(C)C)c2c(c1O)C(=O)C1=C[C@@H]3C[C@H]4C(C)(C)O[C@@](C/C=C(\C)C(=O)O)(C3=O)[C@@]14O2 | -60.5% (active) | 5.16% (active) | -19.3% (active) | 29.8% | -82.2% (active) | 5.98% (active) | -9.35% (active) | -77.5% (active) | -38.2% (active) | 5.07% (active) | -30% (active) | -11.1% (active) | 33.7% | 41.6% | -71.9% (active) | 11.3% | -94.9% (active) | -22.3% (active) | -97% (active) | -11.2% (active)
15 | CN1CCN(c2ccc(C(=O)/C=C/c3ccc(Cl)c(C(F)(F)F)c3)cc2)CC1 | 77.9% | 7.64% (active) | 88.4% | 83.3% | 63.4% | 87% | 103% | 49.4% | 75.2% | 87.2% | 17% | 11.6% | 65.3% | 73.7% | 38.4% | 43.4% | 74.3% | 75.4% | 12.8% | 87.2%
